Legend:
[1] = test system: Vero E6 infected with SARS-CoV-2; experiment: morphology score (similarity to uninfected cells); higher = more like uninfected cells; conditions: 24 h
[2] = test system: Vero E6 infected with SARS-CoV-2; experiment: SARS-CoV-2 infection rate relative to infected DMSO; higher = more infection, active = 60 or less; conditions: 24 h

## Clc1ccc(N/N=C(\c2ccccc2)c2ccccn2)nc1 (10 µM)
[1]
  morphology score: 0.0534
[2]
  SARS-CoV-2 infection rate: 103% (inactive)

## Cc1cc(C)cc(OCC2CNC(=O)O2)c1 (stereo not drawn) [metaxalone] (10 µM)
[1]
  morphology score: 0.134
[2]
  SARS-CoV-2 infection rate: 97% (inactive)

## Cc1cc(C)nc(NS(=O)(=O)c2ccc(N)cc2)n1 [sulfamethazine] (10 µM)
[1]
  morphology score: 0.0855
[2]
  SARS-CoV-2 infection rate: 111% (inactive)

## O=C(Nc1ccc(Cl)nc1)c1ccc(Cl)cc1 (10 µM)
[1]
  morphology score: 0.18
[2]
  SARS-CoV-2 infection rate: 99.5% (inactive)

## C[C@@H](C(=O)O)c1ccc(-c2ccccc2)c(F)c1 (racemic) [flurbiprofen-(+/-)] (10 µM)
[1]
  morphology score: 0.232
[2]
  SARS-CoV-2 infection rate: 107% (inactive)

## NC(=O)OCC(O)COc1ccc(Cl)cc1 (stereo not drawn) [chlorphensin-carbamate] (10 µM)
[1]
  morphology score: -0.0129
[2]
  SARS-CoV-2 infection rate: 112% (inactive)

## Fc1cc(-c2cccc3ncc(-c4cnn(C5CCNCC5)c4)nc23)cc(F)c1CN1CCOCC1 (0.833333 µM)
[1]
  morphology score: 0.0457
[2]
  SARS-CoV-2 infection rate: 116% (inactive)

## CC(=O)NC[C@H]1CN(c2ccc(-c3ccc(CNCc4cnn[nH]4)cc3)c(F)c2)C(=O)O1 [radezolid] (10 µM)
[1]
  morphology score: 0.0332
[2]
  SARS-CoV-2 infection rate: 110% (inactive)

## COc1ccc(-n2nc(C(F)(F)F)cc2-c2ccc(Cl)cc2)cc1 (0.833333 µM)
[1]
  morphology score: -0.0472
[2]
  SARS-CoV-2 infection rate: 101% (inactive)

## Cc1nc2c(c(=O)[nH]1)CSCC2 (10 µM)
[1]
  morphology score: 0.0297
[2]
  SARS-CoV-2 infection rate: 114% (inactive)

## O=C1NC(c2ccccc2)(c2ccccc2)C(=O)N1COP(=O)(O)O [fosphenytoin] (10 µM)
[1]
  morphology score: -0.197
[2]
  SARS-CoV-2 infection rate: 123% (inactive)

## CCCCN1CCC(CNC(=O)c2c3n(c4ccccc24)CCCO3)CC1 [piboserod] (10 µM)
[1]
  morphology score: 0.132
[2]
  SARS-CoV-2 infection rate: 92.5% (inactive)

## N[C@H](C(=O)O)c1cc(O)no1 [ibotenic-acid] (10 µM)
[1]
  morphology score: -0.00755
[2]
  SARS-CoV-2 infection rate: 93% (inactive)

## CCCCN1[C@@H]2CC[C@H]1C[C@@H](OC(c1ccc(F)cc1)c1ccc(F)cc1)C2 (0.833333 µM)
[1]
  morphology score: 0.0455
[2]
  SARS-CoV-2 infection rate: 86% (inactive)

## COC(=O)N[C@H](C(=O)N1CCC[C@H]1C(=O)Nc1ccc([C@@H]2CC[C@@H](c3ccc(NC(=O)[C@@H]4CCCN4C(=O)[C@@H](NC(=O)OC)C(C)C)cc3)N2c2ccc(C(C)(C)C)cc2)cc1)C(C)C [ombitasvir] (10 µM)
[1]
  morphology score: 0.125
[2]
  SARS-CoV-2 infection rate: 113% (inactive)

## Cc1noc2c1-c1ccccc1C(c1ccc(Cl)cc1)=N[C@H]2CC(N)=O (10 µM)
[1]
  morphology score: -0.0562
[2]
  SARS-CoV-2 infection rate: 108% (inactive)

## NC(=O)c1cc([N+](=O)[O-])cc([N+](=O)[O-])c1 [nitromide] (10 µM)
[1]
  morphology score: 0.265
[2]
  SARS-CoV-2 infection rate: 83.5% (inactive)

## CCOC(=O)C1=C[C@]2(CC)CCCN3CCc4c(n1c1ccccc41)[C@@H]32 [vinpocetine] (10 µM)
[1]
  morphology score: 0.176
[2]
  SARS-CoV-2 infection rate: 102% (inactive)

## C[C@H]1c2cccc(O)c2C(=O)C2=C(O)[C@]3(O)C(=O)C(C(N)=O)=C(O)[C@@H](N(C)C)[C@@H]3[C@@H](O)[C@@H]21 [doxycycline] (10 µM)
[1]
  morphology score: 0.0783
[2]
  SARS-CoV-2 infection rate: 97% (inactive)

## CC(=O)Nc1cccc2c1c(Sc1ccc(Cl)cc1)c(C)n2CC(=O)O (10 µM)
[1]
  morphology score: 0.187
[2]
  SARS-CoV-2 infection rate: 97% (inactive)

## CN1CCc2c(c3ccccc3n2Cc2ccccc2)C1 [mebhydrolin] (10 µM)
[1]
  morphology score: 0.242
[2]
  SARS-CoV-2 infection rate: 104% (inactive)

## C/C=C/C=C/C(=O)O [sorbic-acid] (10 µM)
[1]
  morphology score: -0.0925
[2]
  SARS-CoV-2 infection rate: 101% (inactive)

## CCNCCS(=O)(=O)NC[C@@]1(c2ccccc2)SC(NC(=O)C(C)(C)C)=NN1C(=O)C(C)(C)C [litronesib] (10 µM)
[1]
  morphology score: -0.218
[2]
  SARS-CoV-2 infection rate: 100% (inactive)

## C[C@@H](O)[C@H](N)C(=O)N1CCC[C@H]1C(=O)N1CCC[C@H]1C(=O)N[C@H](C(N)=O)[C@@H](C)O [rapastinel] (10 µM)
[1]
  morphology score: -0.00969
[2]
  SARS-CoV-2 infection rate: 94% (inactive)

## CCCCCCCCCCCCCCCCNc1ccc(C(=O)O)cc1 [cetaben] (10 µM)
[1]
  morphology score: 0.21
[2]
  SARS-CoV-2 infection rate: 91.5% (inactive)

## CCN[C@H]1C[C@H](C)S(=O)(=O)c2sc(S(N)(=O)=O)cc21 [dorzolamide] (10 µM)
[1]
  morphology score: 0.0923
[2]
  SARS-CoV-2 infection rate: 100% (inactive)

## Cc1cc(-c2ccc(/N=N/c3ccc4c(S(=O)(=O)O)cc(S(=O)(=O)O)c(N)c4c3O)c(C)c2)ccc1/N=N/c1ccc2c(S(=O)(=O)O)cc(S(=O)(=O)O)c(N)c2c1O [evans-blue] (0.833333 µM)
[1]
  morphology score: -0.0473
[2]
  SARS-CoV-2 infection rate: 110% (inactive)

## CC(C)=CCC/C(C)=C/CC/C(C)=C/CC[C@]1(C)CCc2cc(O)cc(C)c2O1 [delta-tocotrienol] (10 µM)
[1]
  morphology score: 0.0442
[2]
  SARS-CoV-2 infection rate: 104% (inactive)

## COc1cc2c(NC3CCN(C4CCCCC4)CC3)nc(N3CCCN(C(C)C)CC3)nc2cc1OCCCN1CCCCC1 (10 µM)
[1]
  morphology score: 0.458
[2]
  SARS-CoV-2 infection rate: 52% (active)

## Cc1nc2c([nH]1)-c1ccccc1N(C(=O)c1ccc(NC(=O)c3ccccc3-c3ccccc3)cc1)CC2 [conivaptan] (10 µM)
[1]
  morphology score: 0.193
[2]
  SARS-CoV-2 infection rate: 107% (inactive)

## CC(C)(C)c1cc(C(C)(C)C)c(NC(=O)c2c[nH]c3ccccc3c2=O)cc1O [ivacaftor] (10 µM)
[1]
  morphology score: 0.363
[2]
  SARS-CoV-2 infection rate: 93% (inactive)

## CCCCCCCCCCCCCCCC(=O)OC[C@@H](NC(=O)C(Cl)Cl)[C@H](O)c1ccc([N+](=O)[O-])cc1 [chloramphenicol-palmitate] (10 µM)
[1]
  morphology score: 0.04
[2]
  SARS-CoV-2 infection rate: 106% (inactive)

## C[C@]12C=CC(=O)C=C1CC[C@@H]1[C@@H]2[C@@H](O)C[C@@]2(C)[C@H]1CC[C@]2(O)C(=O)COC(=O)CCC(=O)O [prednisolone-hemisuccinate] (10 µM)
[1]
  morphology score: 0.166
[2]
  SARS-CoV-2 infection rate: 94% (inactive)

## Cc1cccc(NC(=O)N[C@@H]2N=C(c3ccccc3)c3ccccc3N(C)C2=O)c1 (10 µM)
[1]
  morphology score: 0.0212
[2]
  SARS-CoV-2 infection rate: 106% (inactive)

## N#Cc1ccc(-c2ccc(S(=O)(=O)Nc3cccc(N)n3)cc2)cc1 (10 µM)
[1]
  morphology score: -0.0328
[2]
  SARS-CoV-2 infection rate: 120% (inactive)

## Cc1ccc(F)c(NC(=O)Nc2ccc(-c3cccc4[nH]nc(N)c34)cc2)c1 [linifanib] (10 µM)
[1]
  morphology score: -0.188
[2]
  SARS-CoV-2 infection rate: 118% (inactive)

## CC(C)=CCC[C@](C)(O)[C@H]1CC[C@]2(C)[C@@H]1[C@H](O)C[C@@H]1[C@@]3(C)CC[C@H](O)C(C)(C)[C@@H]3[C@@H](O)C[C@]12C [hemomex-s] (10 µM)
[1]
  morphology score: 0.173
[2]
  SARS-CoV-2 infection rate: 104% (inactive)

## CCC(=O)O[C@H]1[C@H](O[C@@H]2[C@@H](C)[C@H](O[C@H]3C[C@@](C)(OC)[C@@H](O)[C@H](C)O3)[C@@H](C)C(=O)O[C@H](CC)[C@@](C)(O)[C@H](O)[C@@H](C)C(=O)[C@H](C)C[C@@]2(C)O)O[C@H](C)C[C@@H]1N(C)C [erythromycin-estolate] (10 µM)
[1]
  morphology score: 0.0736
[2]
  SARS-CoV-2 infection rate: 114% (inactive)

## N[C@@H](Cc1c[nH]c2ccccc12)C(=O)O [tryptophan] (10 µM)
[1]
  morphology score: -0.124
[2]
  SARS-CoV-2 infection rate: 100% (inactive)

## CNc1nc(-c2ccc3c(N)n[nH]c3c2)cc(N2C[C@@H](C(=O)NC3CCCCC3)CC[C@H]2C)n1 (0.833333 µM)
[1]
  morphology score: 0.0384
[2]
  SARS-CoV-2 infection rate: 106% (inactive)

## C[C@@H]1CN(Cc2ccc(F)cc2)CCN1C(=O)COc1ccc(Cl)cc1NC(N)=O (10 µM)
[1]
  morphology score: -0.0461
[2]
  SARS-CoV-2 infection rate: 112% (inactive)

## CCCCCCOc1ccccc1C(N)=O [exalamide] (10 µM)
[1]
  morphology score: 0.105
[2]
  SARS-CoV-2 infection rate: 108% (inactive)

## NC(=O)N/N=C/c1ccc(Oc2ccc(F)cc2)cc1 (10 µM)
[1]
  morphology score: -0.137
[2]
  SARS-CoV-2 infection rate: 112% (inactive)

## Cn1cnc2c(F)c(Nc3ccc(Br)cc3F)c(C(=O)NOCCO)cc21 [binimetinib] (0.833333 µM)
[1]
  morphology score: -0.00339
[2]
  SARS-CoV-2 infection rate: 110% (inactive)

## Cc1c(Cl)cccc1Nc1ccccc1C(=O)O [tolfenamic-acid] (10 µM)
[1]
  morphology score: 0.00971
[2]
  SARS-CoV-2 infection rate: 110% (inactive)

## CC(=O)NCCCCCC(=O)O [acexamic-acid] (10 µM)
[1]
  morphology score: -0.0574
[2]
  SARS-CoV-2 infection rate: 112% (inactive)

## Cn1c(Nc2ccc(C(F)(F)F)cc2)nc2cc(Oc3ccnc(-c4ncc(C(F)(F)F)[nH]4)c3)ccc21 (10 µM)
[1]
  morphology score: -0.041
[2]
  SARS-CoV-2 infection rate: 100% (inactive)

## CCOP(=S)(OCC)Oc1nc(Cl)c(Cl)cc1Cl [chlorpyrifos] (10 µM)
[1]
  morphology score: -0.24
[2]
  SARS-CoV-2 infection rate: 112% (inactive)

## CC(=O)N[C@@H](CC(=O)O)C(=O)N[C@@H](CCC(=O)O)C(=O)O [spaglumic-acid] (10 µM)
[1]
  morphology score: 0.121
[2]
  SARS-CoV-2 infection rate: 88.5% (inactive)

## Nc1cccc2c1C(=O)N(C1CCC(=O)NC1=O)C2=O (stereo not drawn) [pomalidomide] (10 µM)
[1]
  morphology score: -0.074
[2]
  SARS-CoV-2 infection rate: 108% (inactive)

## COC(=O)C1=CCCN(C)C1 [arecoline] (10 µM)
[1]
  morphology score: 0.184
[2]
  SARS-CoV-2 infection rate: 100% (inactive)

## COc1cc(C(=O)N(CC[C@H]2CCCN2C)C/C(C)=C/c2ccccc2F)cc(OC)c1OC (racemic) (10 µM)
[1]
  morphology score: 0.055
[2]
  SARS-CoV-2 infection rate: 108% (inactive)

## O=C1C(=O)N(Cc2ccc(Cl)c(Cl)c2)c2ccccc21 [apoptosis-activator-II] (10 µM)
[1]
  morphology score: 0.0389
[2]
  SARS-CoV-2 infection rate: 104% (inactive)

## COc1cc(N)c(Cl)cc1C(=O)OCCCN1CCCCC1 (10 µM)
[1]
  morphology score: 0.0833
[2]
  SARS-CoV-2 infection rate: 100% (inactive)

## COc1cc(/C=C/C(=O)O)ccc1O [ferulic-acid] (10 µM)
[1]
  morphology score: -0.0443
[2]
  SARS-CoV-2 infection rate: 110% (inactive)

## C1CCC(C(CC2CCCCN2)C2CCCCC2)CC1 (stereo not drawn) [perhexiline] (0.833333 µM)
[1]
  morphology score: -0.219
[2]
  SARS-CoV-2 infection rate: 114% (inactive)

## CCCCCCCCCCCCCCCCCCCCCCCCCCCCO [1-octacosanol] (10 µM)
[1]
  morphology score: 0.118
[2]
  SARS-CoV-2 infection rate: 100% (inactive)

## O=C(C1CC1)N1CC[C@@H](Cc2n[nH]c(=O)n2-c2ccc(-c3ccc4occc4c3)cc2)C1 (10 µM)
[1]
  morphology score: 0.269
[2]
  SARS-CoV-2 infection rate: 90.5% (inactive)

## Cc1cc(C(C)(C)C)c(O)c(C)c1CC1=NCCN1 [oxymetazoline] (10 µM)
[1]
  morphology score: 0.233
[2]
  SARS-CoV-2 infection rate: 100% (inactive)
